The list is not random: actives were taken first. Their share in the collection is about 19%.
HT1080NT lethal: kills 2HG-producing HT-1080-NT fibrosarcoma cells; HT-1080-NT fibrosarcoma viability, CellTiter-Glo ATP luminescence, 48 h; Potency, µM (highest dose often 46.1 µM), without a hit: at the top dose activity, negative = less viability, usual class: cytotoxic; hit rate 1.6% among 360,000;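 further: NT is the 2HG producing partner of a matched IDH1 knockdown line; 0% = DMSO-treated cells and -100% = media-only wells without cells; nearly all actives have a fitted effect of over 55% in size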
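Toxicity toward the 2HG-producing NT line was scored as %Activity, normalised to DMSO and no-cell wells, from CellTiter-Glo luminescence after 48 hours' treatment.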
KB-3-1 cytotox: kills parental KB-3-1 adenocarcinoma cells | Potency, µM (series often up to 46.1 µM), actives largely listed as cytotoxic | hit rate 1.4% among 400,000 | KB-3-1 viability, CellTiter-Glo ATP luminescence, 72 h; further: nearly all actives have a fitted effect of over 60% in size
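Luminescent ATP read-out (CellTiter-Glo) measures survival of drug-naive KB-3-1 cells after 72 h compound exposure at 37 °C. Titration series was screened from lowest to highest concentration, with DMSO vehicle plates as background controls.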
DT40 TDP1 CPT: growth inhibition of DT40 Tdp1-/-;hTDP1 cells with camptothecin (screen for TDP1 inhibitors); AID 686979; Potency, µM (highest dose often 46.2 µM), for the others: top-dose activity change, negative = growth inhibition, hits mostly inhibitors; hit rate 12% among 420,000; chicken DT40 Tdp1-/-;hTDP1 cells + 20 nM CPT, ATP luminescence, 48 h; further: nearly all actives have a fitted effect of over 55% in size
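Cell growth measured by CellTiter-Glo luminescence after a minimum 48 h, 37 C compound exposure with 20 nM CPT in Tdp1-knockout DT40 cells stably expressing hTDP1, seeded 400/well; qHTS titration format.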
HT1080 IDH1KD tx: HT-1080 IDH1 knockdown cell toxicity (counter line); HT-1080 IDH1 knockdown viability, ATP luminescence, 48 h; Potency, µM (doses to about 46.1 µM), for inactives: at the top dose activity, negative = toxicity, hits mostly cytotoxic; hit rate 2% among 360,000;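 further: 0% = DMSO wells and -100% = cell-free medium wells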
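Assay cells: HT-1080 with IDH1 knockdown, 750 per well, RPMI/5% FBS. Exposure: 48 h at 37 °C following 2 h pre-incubation. Read: CellTiter-Glo luminescence; fitted concentration-response, curve class assigned.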
TDP1 cell noCPT: qHTS for Inhibitors of human tyrosyl-DNA phosphodiesterase 1 (TDP1): qHTS in cells in absence of CPT; hit rate 15% among 420,000; DT40 Tdp1-/- hTDP1 cells, no CPT, ATP luminescence, 48 h; Potency, µM (top dose mostly 46.2 µM), for inactives: at the top dose activity change, negative = growth inhibition, usual class: inhibitors; further: nearly all actives have a fitted effect of over 55% in size
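Growth of hTDP1-complemented DT40 Tdp1-knockout cells is measured by ATP luminescence after at least 48 hr compound exposure at 37 °C, with DMSO substituting for the 20 nM CPT used in the parallel screen.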
KB-V1 MDR tox: kills drug-selected multidrug resistant KB-V1 cells; hit rate 3.4% among 400,000; AID 1347076; Potency, µM (doses to about 46.1 µM), actives largely listed as cytotoxic; KB-V1 MDR cells viability, CellTiter-Glo, 72 h; further: nearly all actives have a fitted effect of over 60% in size
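qHTS viability screen in drug-selected KB-V1 MDR cells: 72 h compound treatment at 37 degrees C, ATP luminescence end point.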
An asterisk follows results filed as active; i = inactive; ? = inconclusive; / = not tested or not shown. The call rests on the fitted dose curve; in most records, active means well fitted curve in the direction sought with a large enough effect; inconclusive means small, poorly fitted or top-dose-only effect, or another doubt; inactive means no such curve, though single readings can be large; an effect the other way counts as inactive or inconclusive. Unless noted, on the % scale 0 is the no-effect control and ±100 the full control effect; potency means the concentration at half of the fitted maximal effect.

SMILES | HT1080NT lethal | KB-3-1 cytotox | DT40 TDP1 CPT | HT1080 IDH1KD tx | TDP1 cell noCPT | KB-V1 MDR tox
COc1ccc(N2C(=O)CS(=O)C(c3ccccc3)C2=O)cc1 (stereo not given) | 9.7% | i | ? | 18.2% | 20.6µM* | ?
COc1ccc(CN2CCN(Cc3ccccc3)CC2)c(OC)c1 | -14.7% | i | ? | -22.6% | -23.0% | 23.1µM*
CCCCc1nc2ccccc2c(=O)n1-c1ccccc1O | -12.0% | i | ? | -3.2% | ? | i
COc1cccc(C2CCN(C)C2)c1 (stereo not given) | -0.6% | i | -2.1% | 0.2% | ? | i
CC(=O)OC1C(=O)OCC23CCC4(C)OC4C2OC2CC(OC(=O)C=CC=CC(=O)OCCC1C)C3(C)C21CO1 (stereo not given) | 1.46µM* | 0.184µM* | 0.146µM* | / | 0.0206µM* | 0.366µM*
C[C@@H]1CN([C@@H](C)CO)C(=O)CCCn2nncc2CO[C@@H]1CN(C)C(=O)Oc1ccc2ccccc2c1 | 5.2% | i | -28.5% | 6.9% | ? | i
Cc1cc(C)c(Cn2c(C(=O)O)c(C=O)c3ccccc32)c(C)c1 | 2.5% | i | 7.1% | 0.2% | 6.3% | ?
O=C(c1ccco1)N1CCN(C(=O)c2ccc(COc3ccc(Cl)cc3Cl)o2)CC1 | -2.7% | i | 25.9µM* | -5.1% | ? | ?
C[C@@H]1CN([C@H](C)CO)S(=O)(=O)c2ccc(C#Cc3cccc(F)c3)cc2O[C@@H]1CN(C)C(=O)CN1CCOCC1 | -7.9% | i | ? | -14.0% | 18.4µM* | i
COc1ccc(-c2nn(Cc3ccccc3)cc2C(=O)NC2CC2)cc1OC | 6.7% | i | 5.3% | -15.0% | 13.9% | i
O[C@H]1C[C@H](c2ccccc2)N(CC2CCCCC2)C[C@@H]1n1cc(-c2ccc(F)cc2)nn1 | 2.3% | ? | 23.1µM* | 4.0% | 14.6µM* | ?
COC(=O)C12OCC34C(CC5C(C)=C(O)C(=O)CC5(C)C3C(O)C1O)OC(=O)C(OC(=O)/C=C(\C)C(C)C)C24 (stereo not given) | ? | 0.184µM* | 0.0411µM* | 0.0259µM* | 0.058µM* | 3.26µM*
CCN(C[C@H]1N[C@@](CC)(C(=O)OC)[C@H]2C(=O)N(Cc3ccccc3)C(=O)[C@@H]12)S(=O)(=O)c1ccc(OC)cc1 | 0.3% | i | 23.1µM* | -0.6% | ? | i
CCCc1nc2ccccc2c(=O)n1-c1ccccc1OC | 4.3% | i | ? | 2.8% | 20.6µM* | i
O=C(Nc1ccccc1C(F)(F)F)c1cccn(Cc2ccccc2)c1=O | / | i | ? | / | 18.4µM* | i
CCS(=O)(=O)NC(C)c1nnc2n1-c1ccc(Br)cc1C(c1ccccc1Cl)=NC2 (stereo not given) | -1.4% | i | -8.0% | 0.0% | -23.9% | i
CCCC[N+]12CCC(CC1)C(=C(c1ccccc1)c1ccccc1)C2 | 0.1% | i | 4.61µM* | -2.1% | 4.11µM* | i
Cc1ccc(-n2c(O)c(C=Nc3ccc(S(N)(=O)=O)cc3)c(=O)[nH]c2=O)cc1 | 26.1% | i | -7.7% | 19.4% | 2.6% | i
Cc1nc2ccccc2c(=O)n1-c1cccc(O)c1 | 2.9% | i | -18.3% | 12.7% | -17.0% | i
